According to PubChem BioAssay (NCI):
This is part of a sample that, as a whole, favours compounds with a hit. Of some 83,000 tested, about 20% had one in any assay.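 For each line, cells grew in 96-well plates with the test compound present at a single concentration for 48 hours.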 Activity calls are given as the source filed them.

These compounds were tested on EKVX NSCLC (assay: NCI-60 one-dose screen, 48 h (100 = growth as untreated, 0 = no growth, -100 = all killed)). Conditions: 10 µM unless noted.
Experimental: Growth inhibition of the EKVX human Non-Small Cell Lung tumor cell line is measured as a screen for anti-cancer activity. Cells are grown in 96 well plates and exposed to the test compound for 48 hours. Compounds are tested at a single concentration, which is 10^-5 M for most compounds. The reported endpoint is percent growth (GI% or GIPRCNT), where numbers from 0 - 100% represent growth inhibition, and numbers from -100% - 0 represent cell death. For example, a value of 40 represents 60% growth inhibition. A value of 0 means no net growth occurred over the course of the experiment. A value of -40 indicates 40% of cells at the beginning of the experiment died by the end of the experiment. A value of -100 means all cells are dead at the end of the experiment.
NCI-60 Human Tumor Cell Lines Screen was performed using the standard one-dose NCI protocol, which is described in more detail at https://dtp.cancer.gov/discovery_development/nci-60/default.htm.
Compounds with GIPRCNT values below 10 were considered active. Activity score was based on GIPRCNT using the following formula: […]
Score is 0 for GIPRCNT values of 100 or above, 50 for GIPRCNT values of 0, and 100 for GIPRCNT values of -100.

SMILES | growth
C#CC[C@@H]1C[C@]2(C)[C@H]3CC[C@@H]4[C@H]5C(C(=C)C)CC[C@]5(C(=O)NCCCN5CCN(CCCN)CC5)CC[C@@]4(C)[C@]3(C)CC[C@H]2C(C)(C)[C@H]1OC(C)=O (stereo not given in full) | 51.9% (inactive)
O=C(Nc1ccc(Oc2ccc(NC(=O)Nc3ccccc3Cl)cc2)cc1)Nc1ccccc1Cl | 76.5% (inactive)
CCc1ccc2c(c1)N(CCO)C1=C(C(=O)OC1)C2c1cccc(Cl)c1 (stereo not given) | 43% (inactive)
COc1cc(NC(C)CCCN)c2ncccc2c1Sc1ccc(Cl)cc1 (stereo not given) | 71.9% (inactive)
CCc1ccc2c(c1)N(CCO)C1=C(C(=O)OC1)C2c1cccc(Br)c1 (stereo not given) | 47.4% (inactive)
COc1cc(/C=C/c2ccc3c(Br)cc(Br)c(O)c3n2)ccc1O | 23.1% (inactive)
O=[N+]([O-])c1cc(F)c2cccnc2c1O | 110% (inactive)
CN1CCN(Cc2ccc(NC(=O)c3cncc(C#Cc4ncc5cnccn45)c3)cc2C(F)(F)F)CC1 | 77.2% (inactive)
COc1ccc(/C=c2\c(=O)n(-c3ccccc3)c3nn4c(n23)=NNC42CCCCC2)cc1 | 91.8% (inactive)
CC(=O)OC1Oc2cc(C)c(C)cc2-c2oc(=O)c(-c3cc4ccccc4oc3=O)cc21 (stereo not given) | 115% (inactive)
C=CCn1c(SCC(=O)Nc2ccc(C(=O)/C=C/c3ccc(Cl)cc3)cc2)nnc1-c1ccc(Cl)cc1 | 86.6% (inactive)
CCCCN(CCCC)CCC(O)c1cc2ccc(C(F)(F)F)cc2c2cc(C(F)(F)F)ccc12 (stereo not given) | 70% (inactive)
SCc1ccc(CS)cc1 | 104% (inactive)
COc1ccc2[nH]c(C(=O)OCc3ccc4cccc(O)c4n3)cc2c1 | -78% (active)
CC(=O)N(C)c1ccc(Nc2cc(C)[nH]c3ccc4ncnc4c23)cc1 | 79.4% (inactive)
O=C(NNC(=S)Nc1ccccc1)c1ccc(Nc2ncnc3c2cnn3-c2cccc(Br)c2)cc1 | 105% (inactive)
O=C1C2=C(C(=O)c3c(O)ccc(O)c31)N(c1ccc(N3CCOCC3)nc1)Cc1ccccc1O2 | -9.79% (active)
CCN(CC)CCCC(C)Nc1cnc(C(=O)Nc2ccc(Cl)c3cccnc23)cn1 (stereo not given) | 66.1% (inactive)
CCOC(C)(c1ccc(Cl)cc1)C1CCNCC1 (stereo not given) | 72.9% (inactive)
CCOc1cccc(/C=N/NC(=O)c2ccc(Nc3ccnc(C(F)(F)F)c3)cc2)c1O | 15.2% (inactive)

SMILES | growth
N#Cc1ccc(NC(=O)Nc2nc3ccc(OC(F)(F)F)cc3s2)cc1 | -6.94% (active)
CC1CN(CCCOC(=O)Nc2ccc(Cl)cc2)CCN1C(C)(C)C (stereo not given) | 96.9% (inactive)
CCOc1ccc([C@@H]2[C@@H](Oc3ccccc3)C(=O)N2c2cc(OC)c(OC)c(OC)c2)cc1 | 43.5% (inactive)
Oc1c(-c2cc(C(F)(F)F)[nH]n2)cc(Cl)c(OCc2ccc(Cl)cc2)c1-c1ccc(Cl)c(C(F)(F)F)c1 | 4.67% (active)
CCOC(=O)C(=CNc1ccccc1Cl)C(=O)OCC | 106% (inactive)
Cn1nc(C(F)(F)F)cc1-c1cc(Cl)c(OCc2ccc(Cl)cc2)c(-c2ccc(Cl)c(C(F)(F)F)c2)c1O | 4.62% (active)
Cn1nc(C(F)(F)F)cc1-c1c[nH]c(OCc2ccc(Cl)cc2)c(-c2ccc(Cl)c(C(F)(F)F)c2)c1=O | 5.56% (active)
c1ccc2c(c1)cnc1ccccc12 | 115% (inactive)
O=C(OCc1ccc2c(Br)cc(Br)c(O)c2n1)c1cc2ccccc2[nH]1 | -65.5% (active)
CC1(C)C(N(O)C(=O)Nc2ccc(Cl)cc2)N(c2ccc(Cl)cc2)C(=O)N1CC(=O)N/N=C/C=C/c1ccc([N+](=O)[O-])o1 (stereo not given) | 29.8% (inactive)
NCCCOc1cc2ccccc2cc1C(=O)NCCCOc1cc2ccccc2cc1C(=O)Nc1ccc(Cl)cc1O | -45.6% (active)
CN(C)c1ccc(Nc2c3ccccc3nc3ccccc23)cc1 | 19.1% (inactive)
C#CC[C@@H]1C[C@]2(C)[C@H]3CC=C4[C@H]5[C@@H](C)[C@H](C)CC[C@]5(C(=O)NCCCN5CCN(CCCN)CC5)CC[C@@]4(C)[C@]3(C)CC[C@H]2C(C)(C)[C@H]1OC(C)=O | -83.4% (active)
COc1ccc(/C(=C\c2cc(OC)c(OC)c(OC)c2)C(=O)N2CCCNCC2)cc1 | 104% (inactive)
COC(=O)c1cc2oc(/C=N/NC(=O)c3cc4oc(-c5cccc(C(F)(F)F)c5)cc4[nH]3)cc2n1Cc1ccccc1 | 117% (inactive)
CCSc1ccc([C@@H]2[C@@H](N)C(=O)N2c2cc(OC)c(OC)c(OC)c2)cc1 | 41% (inactive)
O=C1/C(=C\c2cccn2Cc2ccc(F)cc2)c2ccccc2N1c1c(Cl)cccc1Cl | 54.6% (inactive)
COc1ccc(/C=c2\c(=O)n(-c3ccccc3)c3nn4c(=O)c(=O)[nH]nc4n23)cc1 | 104% (inactive)
Nc1cccc(S(=O)(=O)c2cccc(N)c2)c1 | 105% (inactive)
N[C@@H](CO)C(=O)O | 84.3% (inactive)
